# Laboratory results: PubChem BioAssay (NCATS)
# Results filed as inconclusive are left out. A call without a number means that no potency is given here. Unmarked numbers belong to inactive results. Activity calls are given as the source filed them. Calls come from the whole dose curve; as a rule, active = well fitted inhibition curve with a large enough effect; inconclusive = small, poorly fitted or top-dose-only effect; inactive = flat fitted curve, though single readings scatter.
# Legend:
# [1] = qHTS profiling for inhibitors of Plasmodium falciparum proliferation (AID 504749); note: nearly all actives have a fitted effect of over 60% in size; conditions: P. falciparum in erythrocytes, SYBR Green DNA, 72 h
# How it was run: (§1)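 SYBR Green fluorescence of parasite DNA, read after lysis and overnight dark incubation, measured growth over 72 h in erythrocyte culture at 0.3% parasitemia and 2.5% hematocrit. Data normalised to DMSO and 0.29 uM artemisinin, with plate-drift correction.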
# 7G8 = test: as above; conditions: P. falciparum in erythrocytes, SYBR Green DNA, 72 h; series mostly up to 28.7 µM
# How it was run: as §1
# AA1029 = test: as above; conditions: P. falciparum in erythrocytes, SYBR Green DNA, 72 h; series mostly up to 28.7 µM
# How it was run: as §1
# AS120 = test: as above; conditions: P. falciparum in erythrocytes, SYBR Green DNA, 72 h; series mostly up to 28.7 µM
# How it was run: as §1
# 3D7 = test: as above; conditions: P. falciparum in erythrocytes, SYBR Green DNA, 72 h; series mostly up to 28.7 µM
# How it was run: as §1
# ATS189 = test: as above; conditions: P. falciparum in erythrocytes, SYBR Green DNA, 72 h; series mostly up to 28.7 µM
# How it was run: as §1
# [2] = at 28.7 µM (top of the series), parasite line B
# [3] = at 28.7 µM (top of the series), parasite line A
# [4] = at 12.8 µM (top of the series), parasite line A
# Potency is the fitted concentration of half-maximal effect.
smiles,measurement,setting,value
F/C(COc1ccc2c(c1)[nH]c1ccccc12)=C1/CN2CCC1CC2,Potency,[1]; parasite line B,10 µM (active)
same,Potency,7G8,5.01 µM (active)
same,Potency,AA1029,10 µM (active)
same,Potency,AS120,4.47 µM (active)
C[C@H]1CCC[C@H](O)CCCCCc2cc(O)cc(O)c2C(=O)O1,"activity, negative = inhibition",[1]; [2],-17.3%
same,Potency,3D7,inactive
same,Potency,7G8,12.6 µM (active)
same,Potency,ATS189,inactive
OC(c1ccccc1)(c1ccccc1)C1CN2CCC1CC2 (centres undefined),"activity, negative = inhibition",[1]; [3],2.79%
same,"activity, negative = inhibition",[1]; [2],-0.359%
same,Potency,3D7,inactive
same,Potency,AS120,inactive
same,Potency,ATS189,inactive
O=C(NC(=O)c1c(F)cccc1F)Nc1ccc(Cl)c(Oc2ncc(C(F)(F)F)cc2Cl)c1,"activity, negative = inhibition",[1]; [3],9.79%
same,"activity, negative = inhibition",[1]; [2],-1.85%
same,Potency,3D7,inactive
same,Potency,AA1029,inactive
same,Potency,AS120,inactive
same,Potency,ATS189,inactive
C[C@@H](Cc1ccccc1)NCCC(c1ccccc1)c1ccccc1,"activity, negative = inhibition",[1]; [4],-17.6%
same,Potency,7G8,4.47 µM (active)
same,Potency,ATS189,inactive
O=C1CN(O)C(c2ccccc2)=c2cc(Cl)ccc2=N1,"activity, negative = inhibition",[1]; [3],7.13%
same,"activity, negative = inhibition",[1]; [2],1.2%
same,Potency,3D7,inactive
same,Potency,AA1029,inactive
same,Potency,AS120,inactive
same,Potency,ATS189,inactive
Clc1ccccc1Cl,"activity, negative = inhibition",[1]; [3],6.5%
same,Potency,3D7,inactive
same,Potency,7G8,inactive
same,Potency,AA1029,inactive
same,Potency,AS120,inactive
same,Potency,ATS189,inactive
C[C@H]1CC[C@@H]2[C@@H](C)[C@H]3[C@H](C[C@H]4[C@@H]5CC=C6CC(O[C@@H]7O[C@H](CO)[C@H](O)[C@H](O[C@@H]8O[C@H](CO)[C@@H](O)[C@H](O)[C@H]8O)[C@H]7O[C@H]7O[C@@H](C)[C@H](O)[C@@H](O)[C@H]7O)CC[C@]6(C)[C@H]5CC[C@]34C)N2C1 (some centres undefined),"activity, negative = inhibition",[1]; [3],-2.66%
same,"activity, negative = inhibition",[1]; [2],12%
same,Potency,3D7,inactive
same,Potency,7G8,inactive
same,Potency,AA1029,inactive
same,Potency,AS120,inactive
same,Potency,ATS189,inactive
Clc1ccc(C2(Cn3cncn3)OCCO2)c(Cl)c1,"activity, negative = inhibition",[1]; [3],8.04%
same,"activity, negative = inhibition",[1]; [2],-7.5%
same,Potency,3D7,inactive
same,Potency,AA1029,inactive
same,Potency,AS120,inactive
same,Potency,ATS189,inactive
O=C1CN=C(c2ccccc2)c2cc(Cl)ccc2N1CC1CC1,"activity, negative = inhibition",[1]; [3],-5.97%
same,"activity, negative = inhibition",[1]; [2],-9.8%
same,Potency,AA1029,inactive
same,Potency,ATS189,inactive
O=c1c2ccccc2[se]n1-c1ccccc1,Potency,7G8,8.91 µM (active)
same,Potency,AA1029,inactive
CC(=O)O[C@H]1CC[C@H]2[C@@H]3CCC4=CC(=O)CCC4=C3C=C[C@]12C,"activity, negative = inhibition",[1]; [3],4.1%
same,"activity, negative = inhibition",[1]; [2],0.383%
same,Potency,3D7,inactive
same,Potency,AA1029,inactive
same,Potency,AS120,inactive
same,Potency,ATS189,inactive
CCC(=O)O[C@@](Cc1ccccc1)(c1ccccc1)[C@@H](C)CN(C)C,"activity, negative = inhibition",[1]; [4],-5.92%
same,"activity, negative = inhibition","[1]; at 12.8 µM (top of the series), parasite line B",-0.756%
same,Potency,3D7,inactive
same,Potency,AA1029,inactive
same,Potency,AS120,inactive
same,Potency,ATS189,inactive
CNC(=O)Oc1ccccc1C(=O)Nc1ccccc1,Potency,[1]; parasite line B,11.2 µM (active)
same,Potency,3D7,inactive
same,Potency,7G8,10 µM (active)
CCCC(=O)OC(C(Cl)(Cl)Cl)P(=O)(OC)OC (centres undefined),"activity, negative = inhibition",[1]; [3],-16.7%
same,"activity, negative = inhibition",[1]; [2],-35.8%
same,Potency,AA1029,inactive
same,Potency,AS120,inactive
same,Potency,ATS189,inactive
CCN(CC)C(=O)/C(Cl)=C(\C)OP(=O)(OC)OC,"activity, negative = inhibition",[1]; [3],-6.34%
same,"activity, negative = inhibition",[1]; [2],3.3%
same,Potency,3D7,inactive
same,Potency,AA1029,inactive
same,Potency,AS120,inactive
same,Potency,ATS189,inactive
CCCC(C)(COC(N)=O)COC(=O)NC1CC1 (centres undefined),"activity, negative = inhibition",[1]; [3],8.1%
same,"activity, negative = inhibition",[1]; [2],1.21%
same,Potency,3D7,inactive
same,Potency,AA1029,inactive
same,Potency,AS120,inactive
same,Potency,ATS189,inactive
Clc1ccc(Cl)cc1,"activity, negative = inhibition",[1]; [3],7.27%
same,Potency,3D7,inactive
same,Potency,7G8,inactive
same,Potency,AA1029,inactive
same,Potency,AS120,inactive
same,Potency,ATS189,inactive
O=C1C2CC=CCC2C(=O)N1SC(Cl)(Cl)Cl (centres undefined),"activity, negative = inhibition",[1]; [3],-6.95%
same,"activity, negative = inhibition",[1]; [2],5.29%
same,Potency,3D7,inactive
same,Potency,AA1029,inactive
same,Potency,AS120,inactive
same,Potency,ATS189,inactive
CCC1(c2ccccc2)C(=O)NC(=O)NC1=O,"activity, negative = inhibition",[1]; [3],5.22%
same,"activity, negative = inhibition",[1]; [2],9.88%
same,Potency,3D7,inactive
same,Potency,7G8,inactive
same,Potency,AA1029,inactive
same,Potency,ATS189,inactive
CNC1(c2ccccc2Cl)CCCCC1=O (centres undefined),"activity, negative = inhibition",[1]; [3],12.4%
same,Potency,3D7,inactive
same,Potency,7G8,inactive
same,Potency,AA1029,inactive
same,Potency,AS120,inactive
same,Potency,ATS189,inactive
CN1[C@@H]2CC[C@H]1CC(OC1c3ccccc3CCc3ccccc31)C2 (some centres undefined),Potency,[1]; parasite line A,3.98 µM (active)
same,Potency,3D7,inactive
same,Potency,7G8,3.98 µM (active)
same,Potency,AA1029,3.55 µM (active)
same,Potency,AS120,3.55 µM (active)
CC1CCC(C(C)C)C(OC(=O)c2ccccc2N)C1 (centres undefined),"activity, negative = inhibition",[1]; [3],-17.5%
same,"activity, negative = inhibition",[1]; [2],-19.4%
same,Potency,3D7,inactive
same,Potency,AA1029,inactive
same,Potency,AS120,inactive
CN1C2CCC1CC(OC(c1ccccc1)c1ccc(Cl)cc1)C2 (centres undefined),Potency,[1]; parasite line A,5.01 µM (active)
same,Potency,[1]; parasite line B,7.08 µM (active)
same,Potency,3D7,12.6 µM (active)
same,Potency,7G8,4.47 µM (active)
same,Potency,AA1029,11.2 µM (active)
same,Potency,AS120,11.2 µM (active)
same,Potency,ATS189,10 µM (active)
c1ccc(C2(N3CCCC3)CCCCC2)cc1,Potency,[1]; parasite line A,12.6 µM (active)
same,Potency,3D7,12.6 µM (active)
same,Potency,7G8,11.2 µM (active)
same,Potency,AA1029,11.2 µM (active)
same,Potency,AS120,11.2 µM (active)
same,Potency,ATS189,inactive
CCOP(=O)(OCC)O/C(=C/Cl)c1ccc(Cl)cc1Cl,"activity, negative = inhibition",[1]; [3],-27.9%
same,"activity, negative = inhibition",[1]; [2],-21.8%
same,Potency,3D7,inactive
same,Potency,AA1029,inactive
same,Potency,ATS189,inactive
CCCCNCC(O)c1ccc(O)cc1 (centres undefined),"activity, negative = inhibition",[1]; [3],-2.61%
same,"activity, negative = inhibition",[1]; [2],-2.79%
same,Potency,3D7,inactive
same,Potency,7G8,inactive
same,Potency,AA1029,inactive
same,Potency,AS120,inactive
same,Potency,ATS189,inactive
CCCCCCCCCC(=O)O[C@H]1CC[C@H]2[C@@H]3CCC4=CC(=O)CC[C@]4(C)[C@H]3CC[C@]12C,"activity, negative = inhibition",[1]; [3],8.28%
same,"activity, negative = inhibition",[1]; [2],-5.1%
same,Potency,7G8,inactive
same,Potency,AA1029,inactive
same,Potency,AS120,inactive
same,Potency,ATS189,inactive
CC12NC(Cc3ccccc31)c1ccccc12 (centres undefined),"activity, negative = inhibition",[1]; [3],-7.25%
same,"activity, negative = inhibition",[1]; [2],6.66%
same,Potency,3D7,inactive
same,Potency,AA1029,11.2 µM (active)
